Data: PubChem BioAssay (EPA / NIEHS)
Several values for one entry are separate records, joined by “and”; a condition that tells them apart may be missing. Identical values can stand only once. Records with an inconclusive call do not appear. Some compounds were tested as several samples or in several runs, with calls that do not always agree. Activity calls are given as the source filed them. How the source made its calls, unless noted: active means hit-call score of the fitted dose curve at least 0.9, where 1 is the maximum; inconclusive means response in the unintended direction; inactive means score below 0.9.

Assays:
[1] = read-out: Thyroid Hormone Responsive (THRSP), THRSP (gene 7069); test: LTEA_HepaRG_THRSP: Life Technologies and Expression Analysis (LTEA) Assay for Thyroid Hormone Responsive (THRSP) using HepaRG (AID 2283536; active means hit-call score of the fitted dose curve at least 0.9, where 1 is the maximum; inactive means score below 0.9); details: mRNA level, 48 h; actives raise or lower the signal
Summary of the method: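 Cell model: human HepaRG, approx. 100,000 cells/well, 0.5% DMSO vehicle. Exposure lasts 48 h; phenobarbital 1 mM serves as induction positive control. Gene expression is measured by qRT-PCR against three endogenous control genes.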

[2] = read-out: Cellular tumor antigen p53 (Homo sapiens) (UniProt P04637); test: LTEA_HepaRG_TP53: Life Technologies and Expression Analysis (LTEA) Assay for Tumor Protein P53 (TP53) using HepaRG (AID 2283537; active means hit-call score of the fitted dose curve at least 0.9, where 1 is the maximum; inactive means score below 0.9); details: mRNA level, 48 h; actives raise or lower the signal
Summary of the method: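 Read-out is TP53 transcript level by microfluidic qRT-PCR, normalised to three housekeeping genes and fitted bidirectionally against DMSO. Human HepaRG cells received compounds for 48 h, highest concentration 100 uM.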

[3] = read-out: UDP glucuronosyltransferase (UGT1A1), UGT1A1 (gene 54658); test: LTEA_HepaRG_UGT1A1: Life Technologies and Expression Analysis (LTEA) Assay for UDP glucuronosyltransferase (UGT1A1) using HepaRG (AID 2283538; active means hit-call score of the fitted dose curve at least 0.9, where 1 is the maximum; inactive means score below 0.9); details: mRNA level, 48 h; actives raise or lower the signal
Summary of the method: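 HepaRG, 48 h chemical exposure (top 100 uM, half-log 8-pt, 0.5% DMSO vehicle), duplicate wells; qRT-PCR (TaqMan, Fluidigm array) for UGT1A1 mRNA, housekeeping-normalized; bidirectional curve fit vs DMSO baseline.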

[4] = read-out: UDP glucuronosyltransferase (UGT1A6), UGT1A6 (gene 54578); test: LTEA_HepaRG_UGT1A6: Life Technologies and Expression Analysis (LTEA) Assay for UDP glucuronosyltransferase (UGT1A6) using HepaRG (AID 2283539; active means hit-call score of the fitted dose curve at least 0.9, where 1 is the maximum; inactive means score below 0.9); details: mRNA level, 48 h; actives raise or lower the signal
Summary of the method: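 Expression was quantified by TaqMan qRT-PCR on Fluidigm arrays with ACTB/GAPDH/POLR2A normalization and bidirectional fitting against 0.5% DMSO. HepaRG cells (~100,000/well) were treated in duplicate for 48 h at eight half-log concentrations up to 100 uM in serum-free induction medium.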

[5] = read-out: X-box binding protein 1 (XBP1), XBP1 (gene 7494); test: LTEA_HepaRG_XBP1: Life Technologies and Expression Analysis (LTEA) Assay for X-box binding protein 1 (XBP1) using HepaRG (AID 2283540; active means hit-call score of the fitted dose curve at least 0.9, where 1 is the maximum; inactive means score below 0.9); details: mRNA level, 48 h; actives raise or lower the signal
Summary of the method: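 XBP1 transcript by qRT-PCR (housekeeping-normalized: ACTB, GAPDH, POLR2A) after 48 h chemical treatment of HepaRG cells, 8-point half-log series topping at 100 uM, vehicle 0.5% DMSO. Gain and loss of signal fitted relative to DMSO.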

[6] = ATG_XTT_Cytotoxicity: Cytotoxicity Assessment in the Attagene TRANS-FACTORIAL HepG2 Assay (AID 2283584)
Summary of the method: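 Viability endpoint from XTT after 24 h chemical exposure of reporter-transfected human HepG2 liver cells; signal loss fitted relative to DMSO negative control.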

[7] = TOX21_p53_BLA_p2_viability: Viability Assessment in the Tox21 HCT-116 p53 Agonism Beta-lactamase Assay, Phase 2 (AID 2283591);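 further: compound exposure lasted 16 h at 37 °C; actives lower the ATP signal meaning cytotoxicity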
Summary of the method: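 HCT-116 p53-bla cells (4000/well) rested 5 h at 37C, then received compounds in DMSO (217-fold dilution) for 16 h at 37C, 5% CO2. After the CCF4 read, CellTiter-Glo was added; ATP luminescence was read after 30 min at room temperature.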

[8] = biological target: Cellular tumor antigen p53 (Homo sapiens) (UniProt P04637); test: TOX21_p53_BLA_p2_ratio: Tox21 HCT-116 p53 Agonism Beta-lactamase Assay, Ratio, Phase 2 (AID 2283592)
Summary of the method: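 Read-out is the blue/green (460/530 nm, 405 nm excitation) ratio after 2 h CCF4-AM loading, fitted as gain versus DMSO. Compounds, pinned at 217-fold dilution from DMSO stocks, stayed 16 h on HCT-116 beta-lactamase reporter cells seeded 5 h earlier.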

[9] = TOX21_p53_BLA_p3_viability: Viability Assessment in the Tox21 HCT-116 p53 Agonism Beta-lactamase Assay, Phase 3 (AID 2283593);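 further: cells exposed to compound for 16 h before reading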
Summary of the method: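 HCT-116 cells (4000/well) rested 5 h at 37C, then got DMSO compounds by pin tool (217-fold dilution) for 16 h at 37C, 5% CO2. After the bla read, CellTiter-Glo was added and luminescence read at 30 min, room temperature.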

[10] = biological target: Cellular tumor antigen p53 (Homo sapiens) (UniProt P04637); test: TOX21_p53_BLA_p3_ratio: Tox21 HCT-116 p53 Agonism Beta-lactamase Assay, Ratio, Phase 3 (AID 2283596)
Summary of the method: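 Cells were seeded at 4000/well, rested 5 h at 37C, then dosed with DMSO compound solutions (217-fold dilution) for 16 h. CCF4-AM substrate was loaded for 2 h at room temperature, and the 460/530 nm emission ratio was fitted for gain of signal versus DMSO.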

[11] = TOX21_p53_BLA_p4_viability: Viability Assessment in the Tox21 HCT-116 p53 Agonism Beta-lactamase Assay, Phase 4 (AID 2283597);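 further: hits lower the luminescence signal meaning cytotoxicity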
Summary of the method: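 Cytotoxicity as reduced cellular ATP (CellTiter-Glo luminescence, 30 min room temperature), measured in the same wells following the CCF4 FRET p53 reading. Human HCT-116 cells received compounds in DMSO (217-fold dilution) for 16 h.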

[12] = TOX21_p53_BLA_p5_viability: Viability Assessment in the Tox21 HCT-116 p53 Agonism Beta-lactamase Assay, Phase 5 (AID 2283600)
Summary of the method: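 Viability came from CellTiter-Glo ATP luminescence, read after 30 min at room temperature. Before this, HCT-116 p53-bla cells (4000/well) had 16 hours of compound exposure at 37C, with DMSO stocks diluted 217-fold on transfer.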

[13] = biological target: Cellular tumor antigen p53 (Homo sapiens) (UniProt P04637); test: TOX21_p53_BLA_p4_ratio: Tox21 HCT-116 p53 Agonism Beta-lactamase Assay, Ratio, Phase 4 (AID 2283601)
Summary of the method: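 HCT116 cells carrying an inducible beta-lactamase reporter were plated at 4000 cells/well, rested 5 h, then exposed to compounds in DMSO (217-fold dilution) for 16 h at 37C. CCF4-AM substrate was loaded 2 h at room temperature; 460/530 nm emission ratio scored gain-of-signal versus DMSO.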

[14] = Tanguay_ZF_120hpf_MORT_legacy: (Legacy) Oregon State University Tanguay Lab 120 Hour Post-fertilization zebrafish Assay for Mortality (AID 2283633);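 on AC50: fitted as increase in binary mortality versus DMSO negative control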
Summary of the method: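 Static waterborne exposure from 6 to 120 hpf at 28C of single dechorionated wild-type (5D) embryos per well, 0.64% DMSO final. Death recorded present/absent by brightfield at 24 and 120 hpf.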

[15] = Tanguay_ZF_120hpf_AXIS_legacy: (Legacy) Oregon State University Tanguay Lab 120 Hour Post-fertilization zebrafish Assay for Body Axis Malformation (AID 2283635)
Summary of the method: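 Binary scoring of axis defects at 120 hpf under brightfield, fitted positive versus DMSO. Tropical 5D embryos, chorion removed by pronase at 4 hpf, were singly exposed in sealed, dark plates at 28C from 6 hpf; DMSO 0.64% final.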

[16] = Tanguay_ZF_120hpf_EYE_legacy: (Legacy) Oregon State University Tanguay Lab 120 Hour Post-fertilization zebrafish Assay for Eye Malformation (AID 2283636);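 further: binary presence or absence of eye malformation scored by brightfield in 120 hpf larvae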
Summary of the method: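 Static waterborne exposure of dechorionated zebrafish embryos (strain Tropical 5D), 6 to 120 hpf, sealed plates at 28C, 0.64% DMSO vehicle. Eye malformation is scored as a binary endpoint, with gain of signal analysed relative to DMSO.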

[17] = Tanguay_ZF_120hpf_YSE_legacy: (Legacy) Oregon State University Tanguay Lab 120 Hour Post-fertilization zebrafish Assay for Yolk Sac Edema (AID 2283634)
Summary of the method: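 Presence or absence of yolk sac edema was recorded at 120 hpf in surviving larvae. These were wild-type Tropical 5D embryos, chorion removed at 4 hpf, held in static exposure at 28C from 6 hpf with 0.64% DMSO vehicle.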

[18] = Tanguay_ZF_120hpf_SNOU_legacy: (Legacy) Oregon State University Tanguay Lab 120 Hour Post-fertilization zebrafish Assay for Snout Malformation (AID 2283637)
Summary of the method: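 Dechorionated zebrafish, individually housed from 6 hpf in covered, sealed wells at 28C with 0.64% DMSO vehicle, were examined at 120 hpf for snout malformation. Responses were binary and analysed positive-direction relative to DMSO.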

[19] = LTEA_HepaRG_LDH_cytotoxicity: Cytotoxicity Assessment in the Life Technologies and Expression Analysis (LTEA) Assay (AID 2283563);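 on AC50: LDH activity released into spent culture medium as a marker of cell death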
Summary of the method: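 LDH release into culture medium read after 48 h chemical treatment of HepaRG cells. Duplicate wells, eight-point half-log series topping at 100 uM, 0.5% DMSO vehicle and baseline.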

Measured: AC50

Chain of Cellular tumor antigen p53 (Homo sapiens) (P04637 whole entry, looked up): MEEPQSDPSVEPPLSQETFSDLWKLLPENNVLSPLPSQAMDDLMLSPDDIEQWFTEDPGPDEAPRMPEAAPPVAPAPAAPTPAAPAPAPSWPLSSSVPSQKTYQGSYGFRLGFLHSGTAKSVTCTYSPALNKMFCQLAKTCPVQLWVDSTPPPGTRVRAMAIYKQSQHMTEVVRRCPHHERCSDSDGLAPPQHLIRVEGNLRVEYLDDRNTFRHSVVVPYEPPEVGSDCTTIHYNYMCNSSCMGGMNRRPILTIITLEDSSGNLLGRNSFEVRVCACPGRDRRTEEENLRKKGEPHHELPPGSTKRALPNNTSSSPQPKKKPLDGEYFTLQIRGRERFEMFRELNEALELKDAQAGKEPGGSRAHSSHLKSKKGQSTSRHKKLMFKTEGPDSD

c1ccc2occc2c1
inactive: [1] | [2] | [3] | [4] | [5] | [6] | [7] | [8] | [9] | [10] | [11] | [12] | [13] | [14] | [15] | [16]

CO[C@@H]1COCC[C@@H]1N[C@@H]1CC[C@@](C(=O)N2CCc3ncc(C(F)(F)F)cc3C2)(C(C)C)C1
inactive: [1] | [2] | [3] | [4] | [5] | [7] | [9] | [12] | [14] | [17] | [15] | [16] | [18]

Oc1ccc(O)cc1
active: [7] 72.8 µM and 70 µM | [8] 20.2 µM | [9] 42.5 µM and 61.1 µM and 38.2 µM | [10] 21.4 µM | [11] 47.1 µM and 70.6 µM and 36.2 µM | [12] 17 µM and 35.8 µM and 37.7 µM | [14] 1.77 µM
inactive: [1] | [2] | [3] | [4] | [5] | [6] | [7] | [8] | [10] | [13] | [17] | [15] | [16] | [18]

CCCC[C@H]1CN(CC2CCOCC2)C(=O)OC12CCN(C1(C)CCN(C(=O)c3c(C)ncnc3C)CC1)CC2
inactive: [1] | [2] | [3] | [4] | [5] | [19] | [6] | [8] | [9] | [10] | [11] | [12] | [13] | [14] | [17] | [15] | [16] | [18]

CN(C)CCCN(C)CCCN(C)C
inactive: [1] | [2] | [3] | [4] | [5] | [6] | [8] | [10] | [12] | [13] | [14] | [17] | [15] | [16] | [18]

CCc1nc(N)nc(N)c1-c1ccc(Cl)cc1
active: [1] 76.3 µM | [19] 66.1 µM | [7] 17.2 µM and 11.8 µM | [8] 58.9 µM and 27 µM | [9] 46.1 µM and 18.5 µM | [11] 18.3 µM and 15.9 µM and 10.4 µM | [12] 15.3 µM | [13] 47.9 µM
inactive: [2] | [3] | [4] | [5] | [6] | [7] | [8] | [10] | [12] | [13] | [14] | [17] | [15]
